The values below come from article PMC7819943, “Rice protein-binding microarrays: a tool to detect cis-acting elements near promoter regions in rice”.

Over roughly 39,000 sequences, “fluorescence intensity (a.u.)” has its median near 4,300; the highest 2% begin near 39,000. The list comes from a sample in which the highest values are over-represented; it also holds similar and randomly drawn sequences.

For this assay, the target named is T1, OsSMF1 (Oryza sativa, UniProt Q6ZLB0 1-436).
T1 sequence: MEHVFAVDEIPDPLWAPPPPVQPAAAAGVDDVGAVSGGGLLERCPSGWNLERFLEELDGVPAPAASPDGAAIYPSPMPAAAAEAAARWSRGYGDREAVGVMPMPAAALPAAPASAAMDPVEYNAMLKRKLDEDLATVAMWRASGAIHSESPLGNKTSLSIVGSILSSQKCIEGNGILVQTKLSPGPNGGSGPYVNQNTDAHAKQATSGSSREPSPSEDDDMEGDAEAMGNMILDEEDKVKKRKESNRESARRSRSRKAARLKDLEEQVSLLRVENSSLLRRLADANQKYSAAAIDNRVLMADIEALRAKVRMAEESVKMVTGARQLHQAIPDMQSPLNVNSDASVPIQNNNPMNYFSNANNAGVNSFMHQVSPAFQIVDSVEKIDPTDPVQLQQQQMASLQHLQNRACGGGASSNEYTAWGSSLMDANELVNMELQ
Description: protein-binding microarray (RPBM); PBS, 2% BSA, 51.3 ng/ul salmon testes DNA, 50 uM zinc acetate, 200 nM TF, 25 C, 1 h; high values mean tight binding. The note with it: protein: recombinant; tags: N-terminal polyhistidine and DsRed monomer fusion (pET32a); chain copies: 2; label: CyDye5-dUTP incorporated in the synthesized complementary strand; 3' TTTTT single-stranded linker to array surface; dsDNA, one strand shown. The method, boiled down:
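Binding signal is defined as the fluorescence intensity of each feature in arbitrary units, read on an Axon 4000B scanner. Transcription factors with N-terminal polyhistidine and DsRed fusions came from E. coli BL21-CodonPlus and were purified on Ni–NTA. They were incubated at 200 nM for 1 h at 25 °C on a custom Agilent array that had been made double-stranded with Cy5-dUTP, with 50 µM zinc acetate present, and the array was washed.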
Turning to “AATCGATTCGAAATCCACACCGCTACTACGGCTAATTACGCGGAGTCACCTAGTGCAG”, the binding signal is 3870 fluorescence intensity (a.u.).
As for “AAAACCTGACTTTGCATCATTAGACGATTTGTCCATTGAACGGAGTCACCTAGTGCAG”, the figure is 3160 fluorescence intensity (a.u.).
In the case of “GATGTCTTTAAAGAGGATTATATGAAATTTGAGATGAAATCGGAGTCACCTAGTGCAG” it was 3610 fluorescence intensity (a.u.); in that of “TGTTAGAAAGTCTTATAATATAAAACGGAGGAAATATTTACGGAGTCACCTAGTGCAG”, 6480 fluorescence intensity (a.u.).
In the case of “TTTTGAGCCTAGTTAGTCCATGATTAGCCATAAATGCTACCGGAGTCACCTAGTGCAG” it was 4540 fluorescence intensity (a.u.).
“CATCACACCCACTTGTCCGCACACAAGAAGAGACCAGCTACGGAGTCACCTAGTGCAG”: the binding signal was 50600 fluorescence intensity (a.u.).
Regarding “GGCTTCGGCCAGCTAGCCGCCACGTCTCCGCCGGTTTTAACGGAGTCACCTAGTGCAG”, the binding signal is 8270 fluorescence intensity (a.u.).
As for “AGGAGGTAGGATAGTTCCCTCCGTAATGGATCGAGGATGTCGGAGTCACCTAGTGCAG”, the figure is 42000 fluorescence intensity (a.u.); as for “TTCCAGTCCACCGTGGCGGTGGCGCGTCAGCTTTCCAGCCCGGAGTCACCTAGTGCAG”, 12000 fluorescence intensity (a.u.); as for “ATGTTATCGTGCTAGTGTCAGCACATTCTCACTGATATTACGGAGTCACCTAGTGCAG”, 5330 fluorescence intensity (a.u.).
In the case of “TCGAGCCGGTAGATGTCTCAGCTAGTGCTTTATCTGTTCGCGGAGTCACCTAGTGCAG” it was 3180 fluorescence intensity (a.u.); in that of “CGTCAGCCTGCAATCGCTTTCTGGGCCCAATAGTACGGGCCGGAGTCACCTAGTGCAG”, 8490 fluorescence intensity (a.u.); in that of “ATGATTTATTATGTTCTGCCCTTCTTTGTTGTGACAAAGTCGGAGTCACCTAGTGCAG”, 3900 fluorescence intensity (a.u.).
In the case of “TTCTTATTGTCTTAGCTACAAACGATCCATACAAACATTGCGGAGTCACCTAGTGCAG” it was 4240 fluorescence intensity (a.u.).
For “TTTCAATTATTTAGGTATTAACATTAACTACTTTACTAACCGGAGTCACCTAGTGCAG”, the binding signal is 14800 fluorescence intensity (a.u.).
As for “TGAATATAAACACAACTACATTTAGCGACAGAAGAAGAACCGGAGTCACCTAGTGCAG”, the figure is 40600 fluorescence intensity (a.u.).
As for “TTCTACTATGTCATTCTAGTACTATATAAAACTACTATGCCGGAGTCACCTAGTGCAG”, the figure is 3690 fluorescence intensity (a.u.); as for “ATTTTCATGCTTAGATGTAGTAACTACACCAACATTACATCGGAGTCACCTAGTGCAG”, 3310 fluorescence intensity (a.u.).
As for “ACCCAAAGCCACCCGCAACAACCGACGACGACGACGACCGCGGAGTCACCTAGTGCAG”, the figure is 24100 fluorescence intensity (a.u.).
In the case of “CCCACCTGTGACTCAGCGAGCCGACTGCCACGTCAGACAACGGAGTCACCTAGTGCAG”, the binding signal was 34400 fluorescence intensity (a.u.).
As to “GAAGCCCTAGCCTAGGAGTGAGAGGTCCCACGTCTTCCCCCGGAGTCACCTAGTGCAG”, the binding signal is 3780 fluorescence intensity (a.u.).
In the case of “ATTCACTGGAGGTGGTGCATCAGCATCACCAAAGCTAGCACGGAGTCACCTAGTGCAG” it was 3970 fluorescence intensity (a.u.); in that of “CACGGACGCAAGGGGCCTGCTAAGCCTCTACAACGCAGCGCGGAGTCACCTAGTGCAG”, 41800 fluorescence intensity (a.u.); in that of “TCCATGTATATTACATCATGGGGTTATGTAACATCACTGACGGAGTCACCTAGTGCAG”, 8280 fluorescence intensity (a.u.).
In the case of “CACATCGTTGCCAATGTTGCCACGTACCAAGGTCATATGGCGGAGTCACCTAGTGCAG” it was 9400 fluorescence intensity (a.u.).
In the case of “CCCATTGCTGTCTCTACCATGTGTCATCTTCCAATAAGCACGGAGTCACCTAGTGCAG” it was 4950 fluorescence intensity (a.u.); in that of “GAAGTGGTTCTGCACTGTGATTTGAAGCCTAGCAACGTGCCGGAGTCACCTAGTGCAG”, 35800 fluorescence intensity (a.u.).
Regarding “ACCTCCCACACCTGTGTCGATCCAGGCAGGCCGAGCGCGACGGAGTCACCTAGTGCAG”, the binding signal is 43400 fluorescence intensity (a.u.).
Take “TTACAAACAACGCCTTGCATGATTGCATCATCGCCCTAAACGGAGTCACCTAGTGCAG”: the binding signal was 4300 fluorescence intensity (a.u.).
With “AGAGAGAGCGTGGGTGGGGTGGGTGCTCTGGGTGACTGGGCGGAGTCACCTAGTGCAG”, the binding signal was 6040 fluorescence intensity (a.u.).
As for “CAACATGCACGTACTACGTGTGCTTGCATTGCATGCATGCCGGAGTCACCTAGTGCAG”, the figure is 4450 fluorescence intensity (a.u.).
In the case of “CATGTTTGTGAAGTGACGTATTACATATTGATCTATTTGACGGAGTCACCTAGTGCAG” it was 8700 fluorescence intensity (a.u.); in that of “GAACTACTAAACGGTACGTCTTTTCGTTTAAAAGAATATCCGGAGTCACCTAGTGCAG”, 39400 fluorescence intensity (a.u.); in that of “TCCCCTTCACCGCAACTTCGGCGAAGTCAAGAAGGAGTAGCGGAGTCACCTAGTGCAG”, 43800 fluorescence intensity (a.u.).
Consider “CAGAATATTTTGTCAGTCACTCTTGATCACTCTAGCAACACGGAGTCACCTAGTGCAG”, for which the binding signal is 3980 fluorescence intensity (a.u.).
As for “AACATGAAAGCTCAAGAGCTCGTGCTGACGGCTGAGAATCCGGAGTCACCTAGTGCAG”, the figure is 3150 fluorescence intensity (a.u.).
Consider “TTGAGATATAATTGCTACGTAAGTGCCACGTCAATGCCACCGGAGTCACCTAGTGCAG”, for which the binding signal is 21400 fluorescence intensity (a.u.).
In the case of “CTGAAATGACCAGAATGCCCCTCCGTCCTACCCCACAATCCGGAGTCACCTAGTGCAG” it was 19900 fluorescence intensity (a.u.); in that of “TCATCCCCTGATCGTCATCAGCATTCTCACCGTCGGCGCTCGGAGTCACCTAGTGCAG”, 4690 fluorescence intensity (a.u.); in that of “TCCCCTCGCGGCGAACGCGCGCGCGCAACGAGAAGCCAAGCGGAGTCACCTAGTGCAG”, 3200 fluorescence intensity (a.u.).
As for “GGTAATGGGAGAGGCTGATGTGGCGTGAAATCTCTTGCGTCGGAGTCACCTAGTGCAG”, the figure is 16800 fluorescence intensity (a.u.); as for “AAACAACCAACTTTGCCTGCAAAACGGCAAAGAGATTAACCGGAGTCACCTAGTGCAG”, 3920 fluorescence intensity (a.u.).
